Many of the other results were omitted from the sample, so hits are more common in it than they were.
Shiga inhibitor – A qHTS for Small Molecule Inhibitors of Shiga Toxin | Vero cells, Shiga toxin protein synthesis inhibition reporter | inhibition, % at 38.7 µM | 290,000 compounds, 9.2% hits | AID 2315, 2010; in the data active = inhibition mostly above about 28%, no sharp cut-off; inactive = mostly below about 43%
FBPA Giardia inh – qHTS Assay for Inhibitors of Fructose-1,6-bisphosphate Aldolase from Giardia Lamblia | A8B2U2 | purified Giardia FBPA | Potency, µM (top dose mostly 59.6 µM), hits mostly inhibitors | 290,000 compounds, 0.71% hits | AID 2451, 2010; also: nearly all actives have a fitted effect of over 55% in size
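40 nM FBPA preincubated 10 min at RT with compound (up to 57.5 uM final), then substrate plus GAPDH/TPI/NAD/arsenate coupling and diaphorase/resazurin added. Fluorescence read after 20 min at RT, 525/598 nm.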
RE007 growth inh – qHTS Assay for Inhibitors of the HIV-1 protein Vpr; S. pombe RE007 Vpr strain, BacTiter-Glo ATP luminescence, 24 h; Potency, µM (top dose mostly 92.2 µM), actives largely listed as inhibitors; 360,000 compounds, 0.21% hits; AID 651644, 2012; active = well fitted falling curve with a large enough effect; inconclusive = small, poorly fitted or top-dose-only effect; inactive = no such curve, though single readings can be large or run the other way; also: nearly all actives have a fitted effect of over 50% in size
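Fission yeast strain RE007, carrying one chromosomally integrated HIV-1 vpr copy, was seeded at OD 0.01 in PMG+AL medium with 23 nL pinned compound. After 24 h at 30 °C and 99% humidity, viability was read by BacTiter-Glo luminescence.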
CHX counter – Cycloheximide Counterscreen for Small Molecule Inhibitors of Shiga Toxin. cell reporter, cycloheximide protein synthesis inhibition counterscreen. max response, %. 300,000 compounds, 12% hits; in the data active = max response mostly above about 13%, no sharp cut-off; inactive = mostly below about 14%; also: read at 38.3 µM for the half of the compounds with a filed dose
LmPK inh – qHTS Assay for Inhibitors of Leishmania Mexicana Pyruvate Kinase (LmPK); Q27686; purified LmPK, Kinase-Glo ATP luminescence, 1 h; Potency, µM (series often up to 57.5 µM), hits mostly inhibitors; 290,000 compounds, 0.37% hits
Target sequence (Q27686 whole entry, looked up): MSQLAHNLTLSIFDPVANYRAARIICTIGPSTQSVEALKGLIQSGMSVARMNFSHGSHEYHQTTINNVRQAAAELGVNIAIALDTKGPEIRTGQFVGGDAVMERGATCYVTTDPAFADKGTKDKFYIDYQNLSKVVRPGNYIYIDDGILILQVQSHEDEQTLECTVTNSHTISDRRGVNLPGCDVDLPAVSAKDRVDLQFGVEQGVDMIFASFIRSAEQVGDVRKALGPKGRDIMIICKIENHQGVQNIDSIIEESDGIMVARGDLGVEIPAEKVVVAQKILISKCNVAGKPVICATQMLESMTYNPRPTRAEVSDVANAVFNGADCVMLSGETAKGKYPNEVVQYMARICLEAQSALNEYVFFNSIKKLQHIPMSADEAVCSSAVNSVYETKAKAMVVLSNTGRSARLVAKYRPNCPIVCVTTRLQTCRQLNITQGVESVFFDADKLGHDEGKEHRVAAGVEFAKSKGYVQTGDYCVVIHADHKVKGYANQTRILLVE
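Pyruvate kinase activity monitored as ATP production (luciferase luminescence). Conditions: 0.1 nM enzyme, 0.5 mM PEP, 0.1 mM ADP, 1 h, RT; normalized against uninhibited and no-enzyme wells.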
TbPYK inhibitor – qHTS of Trypanosoma Brucei Inhibitors; pyruvate kinase (Trypanosoma brucei), Q57TT1; TbPYK enzyme, Kinase-Glo Plus ATP luminescence, 45 min; Potency, µM (series often up to 76.8 µM), most hits filed as inhibitors; 410,000 compounds, 0.12% hits; also: nearly all actives have a fitted effect of over 50% in size
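Glycolytic pyruvate kinase of T. brucei was incubated with substrate, test compound and 130 uM ADP for 45 minutes at room temperature. Luminescent Kinase-Glo Plus signal was measured after 10 minutes.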
Of the large screens only hits and unclear results are named; the others gave an inactive call. Unless noted, calls follow the shape of the dose curve; as a rule, active = well fitted curve in the direction sought with a large enough effect; inconclusive = small, poorly fitted or top-dose-only effect, or another doubt; inactive = no such curve, though single readings can be large; an effect the other way counts as inactive or inconclusive.

O=C1[C@H]2[C@H]3[C@H](O)[C@H](O)C/C(=N/OCc4ccccc4)[C@@H]3CC[C@@H]2C(=O)N1C1CCCCC1	none (no result: Shiga inhibitor, RE007 growth inh, CHX counter, LmPK inh, TbPYK inhibitor)
CCOc1ccc(CCNC(=O)c2cc3c(=O)n(C)c4ccccc4c3n2C)cc1OCC	none (no result: Shiga inhibitor, FBPA Giardia inh, RE007 growth inh, CHX counter, LmPK inh)
CCOC(=O)Cc1csc(NC(=O)c2cccc(Cl)c2)n1	none (no result: Shiga inhibitor, FBPA Giardia inh, CHX counter, LmPK inh)
COc1ccc(C2CC(=O)N(CC(=O)NCC3CCCO3)c3ccccc3S2)cc1 (stereo unspecified)	CHX counter 34
O=C(CCNC(=O)c1ccccc1Cl)NN=Cc1ccccc1[N+](=O)[O-]	none (no result: Shiga inhibitor, FBPA Giardia inh, CHX counter, LmPK inh)
O=C(CSc1ncccn1)Nc1cccc2ccccc12	CHX counter 21.8
COc1ccccc1NC(=O)Nc1ccc(-n2ccc(C(F)(F)F)n2)cc1	Shiga inhibitor 123.2, CHX counter 42.3
Cc1cccc(NC(=O)c2cccnc2)c1	none
Cc1cc(-c2nnc(CCC(=O)N(CC3CCC3)CC3CCCO3)o2)no1 (stereo unspecified)	Shiga inhibitor 78, CHX counter 44
O=C1[C@@H]2CSC(c3ccc(Cl)cc3)N2C(=O)N1c1ccccc1 (stereo partly specified)	none (no result: Shiga inhibitor, FBPA Giardia inh, RE007 growth inh, CHX counter, LmPK inh)
Cn1ccnc1SCC(=O)Nc1sccc1C#N	CHX counter 10.9
COc1ccc(NC(=O)c2cnc(SCC(=O)Nc3nc4ccc(C)cc4s3)n(C)c2=O)cc1	none (no result: Shiga inhibitor, FBPA Giardia inh, RE007 growth inh, CHX counter, LmPK inh)
Cc1nnc(SCc2ccccc2F)n1NCc1cccs1	CHX counter 24
O=C(NCCC1=CCCCC1)c1cc(COc2c(F)cccc2F)on1	none
Cc1cc(C(=O)CSc2n[nH]c(N)n2)c(C)n1-c1cc(F)ccc1F	Shiga inhibitor 98, CHX counter 29
Fc1cccc(Cl)c1CNc1n[nH]c(-c2ccco2)n1	none (no result: Shiga inhibitor, FBPA Giardia inh, RE007 growth inh, CHX counter, LmPK inh)
O=C(Cn1c(=O)n(Cc2nc(-c3ccccc3)no2)c(=O)c2cc3c(cc21)OCO3)Nc1cccc(C(F)(F)F)c1	none (no result: Shiga inhibitor, FBPA Giardia inh, RE007 growth inh, CHX counter, LmPK inh)
Cc1cc(OCc2ccc(C(=O)n3cccn3)o2)ccc1Cl	Shiga inhibitor 65, RE007 growth inh inconclusive, CHX counter 30
CC(C)C[C@H](NC(=O)[C@H](Cc1ccccc1)NC(=O)c1cnccn1)B(O)O	none (no result: Shiga inhibitor, FBPA Giardia inh, RE007 growth inh, CHX counter, LmPK inh)
CCN(c1ccccc1)c1nnc(NC(=O)Nc2ccc(Br)cc2)s1	none (no result: Shiga inhibitor, FBPA Giardia inh, RE007 growth inh, CHX counter, LmPK inh)
COc1ccccc1/C=C(\C#N)c1nc(-c2cc3ccccc3oc2=O)cs1	none (no result: Shiga inhibitor, FBPA Giardia inh, RE007 growth inh, CHX counter, LmPK inh)
O=C(N/N=C/c1ccccn1)c1sc2ccccc2c1Cl	Shiga inhibitor 89, FBPA Giardia inh 5µM, RE007 growth inh inconclusive, CHX counter 44
COc1cc(NC(=O)c2ccco2)ccc1NC(=O)C(C)C	none
Nc1ccc(-c2nc3cc([N+](=O)[O-])ccc3o2)cc1	Shiga inhibitor 74, CHX counter 106
Cc1ccccc1NC(=O)CNC(=O)c1ccc(C(F)(F)F)cc1	none
COC(=O)c1ccc(N2CCC(C)CC2)c(N)c1	CHX counter 38
COc1ccc(C(=O)NCCc2nnc3ccc(SCC(=O)Nc4ccccc4)nn23)cc1	Shiga inhibitor 73, CHX counter 44 (no result: FBPA Giardia inh)
N#Cc1ccc(NC(=O)C2Cc3ccccc3CN2S(=O)(=O)c2ccc(F)cc2)cc1 (stereo unspecified)	none (no result: Shiga inhibitor, FBPA Giardia inh, RE007 growth inh, CHX counter, LmPK inh)
CCOC(=O)c1c(C)oc2nc(C)nc(NCCCN3CCN(c4ccc(F)cc4)CC3)c12	none (no result: Shiga inhibitor, FBPA Giardia inh, RE007 growth inh, CHX counter, LmPK inh)
Cc1nc(NC(=O)CSc2nnc(-c3ccc4c(c3)OCO4)o2)c(Cl)cc1Cl	Shiga inhibitor active, CHX counter 19
Cc1cccc(-n2ncc3c(N(C)Cc4ccccc4)ncnc32)c1	Shiga inhibitor 97, CHX counter 57
CCOc1ccc(NC(=O)c2ccc(S(=O)(=O)N(C)C)cc2)cc1	none
CCOc1cccc(C2C(C(=O)c3ccco3)=C(O)C(=O)N2c2nnc(C)s2)c1 (stereo unspecified)	none (no result: Shiga inhibitor, FBPA Giardia inh, CHX counter, LmPK inh)
Cc1cc(C(=O)N/N=C/c2ccc(-c3cccc(Cl)c3)o2)n[nH]1	none
C/C(=N/OC(=O)C1CC1)c1cc(-c2ccc(Cl)cc2)no1	CHX counter 17.7
C/C(=N\NC(=O)C1(C)CC1(Br)Br)c1ccc(NC(=O)c2ccc(C)o2)cc1 (stereo unspecified)	Shiga inhibitor 54, CHX counter 24
Cc1ccc(-c2noc(CCC(=O)N3CCN(c4cc(C)ccc4C)CC3)n2)cc1	none (no result: Shiga inhibitor, FBPA Giardia inh, CHX counter, LmPK inh)
CCc1ccc(NC(=O)c2ccc3c(=O)n4c(nc3c2)CCCCC4)cc1	Shiga inhibitor 47, CHX counter 37

Screening results deposited in PubChem BioAssay by National Center for Advancing Translational Sciences (NCATS).
